# Assay outcomes deposited in PubChem BioAssay by several laboratories.
# tim23-1 inh – inhibits growth of tim23-1 mutant yeast; 330,000 compounds, 1.3% hits; S. cerevisiae tim23-1 growth, BacTiter-Glo luminescence, 24 h; AID 463212; inhibition, % at 20 µM;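 active means growth inhibition of the mutant yeast at or above 50%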;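 further: temperature-sensitive mutant grown at 25 °C; plate controls were DMSO-treated mutant yeast for no effect and medium wells lacking yeast for full effect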
# NALP1 yeast inh – inhibitors of NALP1 inflammasome in yeast; S. cerevisiae NALP1/ASC/caspase-1 growth, X-gal OD620, 72 h; inhibition, % at 10 µM; 280,000 compounds, 0.61% hits; in the data active means inhibition mostly above about 24%, no sharp cut-off; inactive means mostly below about 32%
# PfHsp90 yeast 2 – inhibits growth of yeast expressing Plasmodium falciparum Hsp90. S. cerevisiae expressing PfHsp90, BacTiter-Glo ATP, 48 h; yeast lacking PDR1 and PDR3 efflux regulators. inhibition, % at 9.4 µM. 310,000 compounds, 0.32% hits. AID 504621;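 active means every replicate shows inhibition above about 80%, whatever the replicate mean, limit read from the data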;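 further: 0% = DMSO neutral controls and 100% = 20 µM radicicol positive controls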
# TIM10 inh – growth inhibitors of TIM10 yeast strain; S. cerevisiae TIM10 strain growth, BacTiter-Glo luminescence, 24 h; inhibition, % at 10 µM; 330,000 compounds, 1.4% hits;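 active means inhibition of 40% or more at the single tested concentration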;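 further: wild-type TIM10 isogenic control strain grown at permissive 25 °C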
# NLRP3 yeast inh – NALP3 inhibition in yeast; Yeast reconstituted NLRP3/ASC/caspase-1, beta-gal luminescence, 24 h; inhibition, % at 10 µM; 330,000 compounds, 0.39% hits; AID 2825;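 active means inhibition of 50% or more; inactive means inhibition below 50%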;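 further: plate controls were induced DMSO wells for no effect and uninduced yeast grown without galactose for full effect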
# tim10-1 inh – tim10-1 yeast growth inhibition | S. cerevisiae tim10-1 ts strain growth, BacTiter-Glo, 24 h | inhibition, % at 20 µM | 330,000 compounds, 2.2% hits | AID 463190;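 active means inhibition of at least 40%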;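 further: mutant grown at 25 °C; 0% = DMSO wells with yeast and 100% = wells holding no yeast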
# tim10-1 confirm – confirmation of tim10-1 mutant yeast growth inhibitors; shares compounds with tim10-1 inh; 7,400 compounds, 56% hits; inhibition, % at 20 µM; AID 463213; S. cerevisiae tim10-1 ts strain growth, BacTiter-Glo, 24 h;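 active means inhibition of yeast growth at or above a set limit in either of two repeat tests at 20 µM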;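 further: tim10-1 mutant grown at permissive 25 °C to find synthetic lethal compounds; 0% = DMSO yeast wells and 100% = medium wells without yeast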
# TIM10 conf – confirmation of TIM10 yeast growth inhibitors | S. cerevisiae tim10 strain growth, BacTiter-Glo luminescence, 24 h | shares compounds with TIM10 inh | AID 463215 | 4,600 compounds, 63% hits | inhibition, % at 10 µM;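 active means inhibition of yeast growth at or above a set limit in either of two replicates at 10 µM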;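 further: this counterscreen used the strain with wild-type TIM10; 0% = yeast with DMSO and 100% = medium wells lacking yeast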
# tim23-1 conf – tim23-1 yeast growth inhibition, confirmed | S. cerevisiae tim23-1 growth, BacTiter-Glo luminescence, 24 h | 4,400 compounds, 83% hits | inhibition, % at 20 µM | AID 463218 | shares compounds with tim23-1 inh;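 active means inhibition above about 39% in either of two replicate wells at 20 µM, limit read from the data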;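 further: temperature-sensitive tim23-1 mutant grown at 25 °C; 0% = DMSO wells with yeast and 100% = medium wells without yeast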
# The depositor's hits bear a star; . = not tested or not shown. The list is not random: actives were taken first. Their share in the collection is about 4.2%.
SMILES,tim23-1 inh,NALP1 yeast inh,PfHsp90 yeast 2,TIM10 inh,NLRP3 yeast inh,tim10-1 inh,tim10-1 confirm,TIM10 conf,tim23-1 conf
CNCc1ccccc1Sc1cc(O)ccc1O,60*,56*,-3,36,18,51*,47*,.,56*
CC1CCCCN1S(=O)(=O)c1ccc(NC(=O)c2cccs2)cc1 (centres undefined),54*,2,-6,51*,-1,54*,48*,52*,71*
O=C(N/N=C/c1coc2ccc(Cl)cc2c1=O)c1ccc(O)cc1,84*,-4,49,31,2,49*,-1,.,49*
CCOC(=O)C1=C(CSc2nc(-c3ccncc3)ccc2C#N)OC(N)=C(C#N)C1c1cccnc1 (centres undefined),11,-7,-34,20,-8,19,.,.,.
COc1ccc(Oc2c(-c3ccc(O)cc3O)n[nH]c2C)cc1,3,2,9,6,10,20,.,.,.
O=C(Oc1c(Cl)cc(Cl)c2cccnc12)c1cccc([N+](=O)[O-])c1,63*,16,107*,50*,44,51*,28,-27,73*
CC1CCCCN1c1nc(-c2ccncc2)nc2ccccc12 (centres undefined),53*,14,8,53*,1,47*,43*,41*,53*
Cc1ccc(C)n1-c1ccc(NC(=O)c2ccccc2)cc1,26,39,0,-9,4,13,.,.,.
COc1ccc(C(C[N+](=O)[O-])c2c(-c3ccccc3)cc3ccccn23)c(OC)c1 (centres undefined),73*,0,-9,60*,13,70*,67*,67*,91*
Cc1ccc2cc([N+](=O)[O-])ccc2n1,-5,.,7,-16,9,-26,.,.,.
CCOC(=O)c1ccc2c(c1)N(CC#N)C(=O)C(C)(C)O2,12,-4,-12,18,27,14,.,.,.
O=C(Nc1ccccc1O)c1ccccc1O,1,15,4,14,7,-7,.,.,.
Cc1sc(NC(=S)NC(=O)c2cccs2)nc1-c1ccc(C(C)C)cc1,7,35,14,5,4,7,.,.,.
O=C1C=CC(=O)N1c1cccc(-c2ccccc2)c1,51*,14,107*,95*,38,95*,98*,99*,98*
CN1/C(=C\C(=O)COC(=O)c2nccnc2N)C(C)(C)c2ccccc21,16,.,-35,1,22,13,.,.,.
C[n+]1c(/C=C/c2ccc(O)cc2)ccc2ccccc21,27,5,4,38,29,18,.,.,.
COc1ccccc1-n1cc(CN2CCN(C3CCCCC3)C(CCO)C2)cn1 (centres undefined),1,14,8,-10,12,6,.,.,.
COc1ccccc1OCCN1CSC(=S)N(C)C1,72*,108*,-102,53*,38,42*,31*,-18,60*
Cc1ccc(C(=O)Nc2ccc(-c3csc(C)n3)cc2)cc1,-14,24,7,23,21,-8,.,.,.
COc1ccc(N2CCN(C(CNC(=O)C(=O)NCc3ccc4c(c3)OCO4)c3ccco3)CC2)cc1 (centres undefined),-15,-14,9,0,-1,-16,.,.,.
COc1ccc(-c2nc(-c3ccccc3)c(-c3cc([N+](=O)[O-])ccc3C)[nH]2)cc1O,53*,3,16,17,-3,44*,36*,.,58*
O=C(CSc1ccc(Cl)cc1)NC1=NN(c2ccccc2)C(=O)C1,63*,2,8,11,19,48*,17,.,-12
COc1ccc2c(=O)c3c(=O)n(-c4ccccc4)c(-c4ccc(C)cc4)nc3oc2c1,2,7,11,-22,33,-19,.,.,.
CCN(CC)c1ccc(S(=O)(=O)N2CCOCC2)cc1NC(=O)COC(=O)/C=C/c1ccco1,.,.,10,.,.,.,.,.,.
O=C(CCN1C(=O)C2CC=CCC2C1=O)Nc1nccs1 (centres undefined),9,12,0,8,6,8,.,.,.
SMILES,tim23-1 inh,NALP1 yeast inh,PfHsp90 yeast 2,TIM10 inh,NLRP3 yeast inh,tim10-1 inh,tim10-1 confirm,TIM10 conf,tim23-1 conf
Cc1cc(C)n(-c2nnc(NC(C)(C)C)nn2)n1,7,16,11,9,24,6,.,.,.
COc1ccc(N(C(=O)c2snc(C(N)=O)c2N)C(CC(C)C)C(=O)NCC2CCCO2)cc1 (centres undefined),10,-1,-41,16,7,-1,.,.,.
COc1ccc(N=Cc2nc(-c3ccccc3)oc2OC(C)=O)cc1,70*,14,-11,48*,1,46*,47*,26,63*
CCN(CC)/C(Sc1ccccc1)=C(\C(Cl)=C(Cl)Cl)[N+](=O)[O-],51*,-2,3,46*,1,44*,35*,19,51*
Oc1ccc(Nc2nc(-c3ccccc3)nc3ccccc23)cc1,61*,15,-9,42*,21,59*,46*,52*,59*
O=C(COC(=O)c1ccccn1)NCc1cccs1,9,.,16,3,19,9,.,.,.
Clc1ccc(N=c2ssnc2Cl)nc1,62*,-19,120*,85*,34,57*,77*,47*,90*
CCOCCCNC(=O)/C(C#N)=C/c1ccc(Cl)c([N+](=O)[O-])c1,86*,4,-9,66*,-3,47*,73*,82*,88*
COc1cc(/C=C/C(=O)OCC(=O)N2CCCC2)cc(OC)c1OC,23,.,-48,8,-11,17,.,.,.
O=S(=O)(c1ccccc1)c1ncc(C(F)(F)F)cc1Cl,53*,25,-10,23,46,46*,22,.,51*
CS(=O)(=O)c1ccc2nc(NC(=O)c3cccs3)sc2c1,60*,30,32,31,-2,44*,41*,.,54*
Oc1c(Br)cc(Br)cc1C=Nc1ccc2[nH]ncc2c1,86*,.,-57,4,30,46*,56*,.,79*
CN(C(=O)c1cccc(NC(=O)Cc2ccc([N+](=O)[O-])cc2)c1)C1CC1,2,.,6,3,13,-5,.,.,.
CCOc1ccc(-n2cc(-c3ccccc3)c3c(=S)nc[nH]c32)cc1,64*,-3,-39,45*,-14,70*,33*,47*,34
Oc1[nH]c2ccc(Br)cc2c1N=Nc1ccc(C(F)(F)F)cn1,-6,.,-35,31,25,35,.,.,.
